# Measurements published in the supplement of paper PMC9694430.
# System: LOC_OS05G16824-cb004
# Assay: thermal shift delta Tm vs DMSO control; higher = stronger stabilization (binding)
# Conditions: 12.5 µM; protein concentration 2 µM
# Method in brief: (§1)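 Purified, E. coli-expressed rice kinase domain constructs were tested by differential scanning fluorimetry in 96-well plates: 19.5 μl of 2 μM kinase in 100 mM potassium phosphate pH 7.5, 150 mM NaCl, 10% glycerol, 5 × SYPRO Orange, plus compound in DMSO. Fluorescence was read from 25°C to 95°C at 0.05°C/s. Melting temperatures came from Boltzmann fits, and the shift is the triplicate mean relative to protein with DMSO alone.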
row,Compound,thermal shift delta Tm [°C]
1,CN1CCN(c2cccc(Nc3nc4c(-c5ccc(S(C)(=O)=O)cc5)cccn4n3)c2)CC1,6.48
2,C[C@@H](NC(=O)c1ncnc(N)c1Cl)c1ncc(C(=O)Nc2cc(C(F)(F)F)c(Cl)cn2)s1,-2.64
3,N#CC(=C(/N)Sc1ccccc1N)/C(C#N)=C(\N)Sc1ccccc1N,-1.67
4,Cc1cc(Nc2cc(N3CCN(C)CC3)nc(/C=C/c3ccccc3)n2)n[nH]1,11.2
5,OCCn1cc(-c2ccc3c(c2)CC/C3=N\O)c(-c2ccncc2)n1,0.35
6,COc1cc2c(c(OC)c1OC)-c1c(cc3c(c1OC)OCO3)CC(C)C(C)C2 (centres undefined) [Schisandrin B (Sch B)],-1
7,COc1cc(N2CCN(C)CC2)ccc1Nc1nccc(-c2cn(C)c3cnccc23)n1,-3.65
8,CN(c1ccccc1CNc1nc(Nc2ccc3c(c2)CC(=O)N3)ncc1C(F)(F)F)S(C)(=O)=O,11.6
9,CNC(=O)c1ccc(Nc2ncc(C(F)(F)F)c(NCc3nccnc3N(C)S(C)(=O)=O)n2)cc1,9.21
10,O=C(O)c1ccc2c3c1cccc3c(=O)n1c3ccccc3nc21,1.51
11,Cc1nc(Nc2n[nH]c3c2CN(C(=O)N[C@H](CN(C)C)c2ccccc2)C3(C)C)c2sccc2n1,5.08
12,C[C@H]1[C@H](C)CC[C@]2(C(=O)O)CC[C@]3(C)C(=CC[C@@H]4[C@@]5(C)C[C@@H](O)[C@H](O)[C@@](C)(CO)[C@@H]5CC[C@]43C)[C@H]12 [Asiatic Acid],-3.69
13,COc1ccc(-c2cc3nccn3c(Nc3ncccc3C(N)=O)n2)cc1OC,-0.07
14,O=C(NCc1ccccc1)c1csc(Nc2ccncn2)n1 [Thiazovivin],-1.42
15,COc1cc(Nc2ncc(F)c(Nc3ccc4c(n3)NC(=O)C(C)(C)O4)n2)cc(OC)c1OC [R406 (free base)],12.6
16,Cc1ccc(S(=O)(=O)/C=C/C#N)cc1,-14.7
17,O=c1c(O)c(-c2ccc(O)c(O)c2)oc2cc(O)cc(O)c12 [Quercetin],3.82
18,C[C@H]1CNC(=O)c2cnn3ccc(nc23)N[C@H](C)c2cc(F)ccc2O1,12.5
19,C[C@@H](Nc1cc(F)cc(F)c1)c1cc(C(=O)N(C)C)cc2c(=O)cc(N3CCOCC3)oc12,-4.22

row,Compound,thermal shift delta Tm [°C]
1,Nc1cccc(-c2cc3c(Oc4cccc(O)c4)ncnc3[nH]2)c1,5.59
2,"CC[C@H](CO)Nc1nc(NCc2ccccc2)c2ncn(C(C)C)c2n1 [Roscovitine (Seliciclib,CYC202)]",-1.49
3,CCn1c(=O)c(-c2ccc(Cl)cc2Cl)cc2cnc(Nc3ccc(N4CCNCC4)c(F)c3)nc21,6
4,Cc1c[nH]c2nc(Nc3ccc(N4CCN(C)CC4)c(F)c3)nc(-c3cccc(CC#N)c3)c12,12.3
5,N#C/C(=C(/N)Sc1ccc(N)cc1)c1ccccc1C(F)(F)F,-2.13
6,FC(F)(F)c1ccc(CNc2ccc(Cc3c[nH]c4ncc(Cl)cc34)cn2)cn1 [Pexidartinib (PLX3397)],5.17
7,COc1cc(N2CCC(N(C)C)CC2)ccc1Nc1ncc(Cl)c(Nc2ccccc2P(C)(C)=O)n1,6.56
8,CCN(CC)CCNC(=O)c1c(C)[nH]c(/C=C2\C(=O)Nc3ccc(F)cc32)c1C [Sunitinib Malate],13.1
9,CCC(=O)Nc1cccc(Oc2nc(Nc3ccc(N4CCN(C)CC4)cc3OC)ncc2Cl)c1,-0.12
10,Cn1c(Nc2ccc(C(F)(F)F)cc2)nc2cc(Oc3ccnc(-c4ncc(C(F)(F)F)[nH]4)c3)ccc21,1.67
11,CCOc1cc(N2CCC(O)CC2)ccc1Nc1ncc2c(n1)N(C)c1ccccc1C(=O)N2C,-1.07
12,O=C(O)c1ccc(Nc2ncc3c(n2)-c2ccc(Cl)cc2C(c2c(F)cccc2F)=NC3)cc1,-1.88
13,C[C@@H]1CN(C(=O)c2ccc(NC(=O)c3cc(O[C@H](C)c4c(Cl)ccc(F)c4Cl)c(N)nn3)cc2)C[C@H](C)N1 [Ensartinib (X-396)],5.94
14,COc1ccc(F)c(F)c1C(=O)c1cnc(NC2CCN(S(C)(=O)=O)CC2)nc1N,-1.46
15,N#Cc1cnc(Nc2cc(NC[C@H]3CNCCO3)c(C(F)(F)F)cn2)cn1,4.42
16,O=c1nc(N2CCOCC2)oc2c(-c3cccc4c3sc3ccccc34)cccc12,1.26
17,Cc1nc(Nc2ncc(C(=O)Nc3c(C)cccc3Cl)s2)cc(N2CCN(CCO)CC2)n1 [Dasatinib],5.06
18,Cc1cc(Nc2cc(N3CCN(C)CC3)nc(/C=C/c3ccccc3)n2)n[nH]1 [ENMD-2076 L-(+)-Tartaric acid],10.9

# System: LOC_OS05G28520-cb001
# Assay: as above
# Conditions: 12.5 µM; protein concentration 2 µM
# Method in brief: as §1
row,Compound,thermal shift delta Tm [°C]
1,CN1CCN(c2cccc(Nc3nc4c(-c5ccc(S(C)(=O)=O)cc5)cccn4n3)c2)CC1,0.11
2,C[C@@H](NC(=O)c1ncnc(N)c1Cl)c1ncc(C(=O)Nc2cc(C(F)(F)F)c(Cl)cn2)s1,1.62
3,N#CC(=C(/N)Sc1ccccc1N)/C(C#N)=C(\N)Sc1ccccc1N,1.16
4,Cc1cc(Nc2cc(N3CCN(C)CC3)nc(/C=C/c3ccccc3)n2)n[nH]1,7.06
5,OCCn1cc(-c2ccc3c(c2)CC/C3=N\O)c(-c2ccncc2)n1,1.1
6,COc1cc2c(c(OC)c1OC)-c1c(cc3c(c1OC)OCO3)CC(C)C(C)C2 (centres undefined) [Schisandrin B (Sch B)],0.63
7,COc1cc(N2CCN(C)CC2)ccc1Nc1nccc(-c2cn(C)c3cnccc23)n1,0.25
8,CN(c1ccccc1CNc1nc(Nc2ccc3c(c2)CC(=O)N3)ncc1C(F)(F)F)S(C)(=O)=O,2.32
9,CNC(=O)c1ccc(Nc2ncc(C(F)(F)F)c(NCc3nccnc3N(C)S(C)(=O)=O)n2)cc1,6.38
10,O=C(O)c1ccc2c3c1cccc3c(=O)n1c3ccccc3nc21,0.41
11,Cc1nc(Nc2n[nH]c3c2CN(C(=O)N[C@H](CN(C)C)c2ccccc2)C3(C)C)c2sccc2n1,2.24
12,C[C@H]1[C@H](C)CC[C@]2(C(=O)O)CC[C@]3(C)C(=CC[C@@H]4[C@@]5(C)C[C@@H](O)[C@H](O)[C@@](C)(CO)[C@@H]5CC[C@]43C)[C@H]12 [Asiatic Acid],0.47
13,COc1ccc(-c2cc3nccn3c(Nc3ncccc3C(N)=O)n2)cc1OC,0.66
14,O=C(NCc1ccccc1)c1csc(Nc2ccncn2)n1 [Thiazovivin],0.2
15,COc1cc(Nc2ncc(F)c(Nc3ccc4c(n3)NC(=O)C(C)(C)O4)n2)cc(OC)c1OC [R406 (free base)],0.85
16,Cc1ccc(S(=O)(=O)/C=C/C#N)cc1,0.54
17,O=c1c(O)c(-c2ccc(O)c(O)c2)oc2cc(O)cc(O)c12 [Quercetin],0.95
18,C[C@H]1CNC(=O)c2cnn3ccc(nc23)N[C@H](C)c2cc(F)ccc2O1,0.06
19,C[C@@H](Nc1cc(F)cc(F)c1)c1cc(C(=O)N(C)C)cc2c(=O)cc(N3CCOCC3)oc12,0.89

row,Compound,thermal shift delta Tm [°C]
1,Nc1cccc(-c2cc3c(Oc4cccc(O)c4)ncnc3[nH]2)c1,0.57
2,"CC[C@H](CO)Nc1nc(NCc2ccccc2)c2ncn(C(C)C)c2n1 [Roscovitine (Seliciclib,CYC202)]",0.43
3,CCn1c(=O)c(-c2ccc(Cl)cc2Cl)cc2cnc(Nc3ccc(N4CCNCC4)c(F)c3)nc21,2.8
4,Cc1c[nH]c2nc(Nc3ccc(N4CCN(C)CC4)c(F)c3)nc(-c3cccc(CC#N)c3)c12,3.05
5,N#C/C(=C(/N)Sc1ccc(N)cc1)c1ccccc1C(F)(F)F,0.13
6,FC(F)(F)c1ccc(CNc2ccc(Cc3c[nH]c4ncc(Cl)cc34)cn2)cn1 [Pexidartinib (PLX3397)],1.46
7,COc1cc(N2CCC(N(C)C)CC2)ccc1Nc1ncc(Cl)c(Nc2ccccc2P(C)(C)=O)n1,0.2
8,CCN(CC)CCNC(=O)c1c(C)[nH]c(/C=C2\C(=O)Nc3ccc(F)cc32)c1C [Sunitinib Malate],1.41
9,CCC(=O)Nc1cccc(Oc2nc(Nc3ccc(N4CCN(C)CC4)cc3OC)ncc2Cl)c1,0.72
10,Cn1c(Nc2ccc(C(F)(F)F)cc2)nc2cc(Oc3ccnc(-c4ncc(C(F)(F)F)[nH]4)c3)ccc21,0.86
11,CCOc1cc(N2CCC(O)CC2)ccc1Nc1ncc2c(n1)N(C)c1ccccc1C(=O)N2C,0.32
12,O=C(O)c1ccc(Nc2ncc3c(n2)-c2ccc(Cl)cc2C(c2c(F)cccc2F)=NC3)cc1,0.62
13,C[C@@H]1CN(C(=O)c2ccc(NC(=O)c3cc(O[C@H](C)c4c(Cl)ccc(F)c4Cl)c(N)nn3)cc2)C[C@H](C)N1 [Ensartinib (X-396)],0.56
14,COc1ccc(F)c(F)c1C(=O)c1cnc(NC2CCN(S(C)(=O)=O)CC2)nc1N,0.04
15,N#Cc1cnc(Nc2cc(NC[C@H]3CNCCO3)c(C(F)(F)F)cn2)cn1,0.04
16,O=c1nc(N2CCOCC2)oc2c(-c3cccc4c3sc3ccccc34)cccc12,-0.27
17,Cc1nc(Nc2ncc(C(=O)Nc3c(C)cccc3Cl)s2)cc(N2CCN(CCO)CC2)n1 [Dasatinib],1.02
18,Cc1cc(Nc2cc(N3CCN(C)CC3)nc(/C=C/c3ccccc3)n2)n[nH]1 [ENMD-2076 L-(+)-Tartaric acid],5.68
